Experimental data reported in PubChem BioAssay (NCATS).
Results filed as inconclusive are left out. Calls of active or inactive are those of the source. Calls follow the shape of the dose curve; as a rule, active = well fitted cell-killing curve with a large enough effect; inconclusive = small, poorly fitted or top-dose-only effect, or effect the other way; inactive = no such curve, though single readings can be large or run the other way.

Test: Quantitative High-Throughput drug screen in 47 multiple myeloma cell lines against the NCATS MIPE library collection: FR4_PLB cell viability assay (AID 1918924; also: nearly all actives have a fitted effect of over 35% in size)
Conditions: FR4_PLB myeloma cells viability, CellTiter-Glo ATP, 48 h; series mostly up to 45.8 µM
Summary of the method: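 Relative luminescence from CellTiter-Glo served as the viability signal, referenced to DMSO-treated (100%) and cell-free medium (0%) controls. Treatment lasted 48 hours at 37C with 500 cells per well.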
Potency is read from the fitted curve at half-maximal effect.

Row | SMILES | Potency
1 | CC=C1C2C=C(C)CC1(N)c1ccc(=O)[nH]c1C2 (configuration not stated) | inactive
2 | C[C@@H]1O[C@@H](O[C@H]2CC[C@@]3(C)[C@H](CC[C@@H]4[C@H]3C[C@@H](O)[C@]3(C)[C@@H](C5=CC(=O)OC5)CC[C@]43O)C2)C[C@H](O)[C@@H]1O[C@H]1C[C@H](O)[C@H](O[C@H]2C[C@H](O)[C@@H](O)[C@@H](C)O2)[C@H](C)O1 (stereo in doubt) | 0.0762 µM (active)
3 | COc1ccc2c(c1)CC[C@H]1[C@@H]2CC[C@]2(C)[C@@H](NCCCCCCN3C(=O)C=CC3=O)CC[C@H]12 | inactive
4 | CN(C)CCOc1ccc(-c2nc(-c3ccc4c(c3)CCC4=NO)c(-c3ccncc3)[nH]2)cc1 | 18.7 µM (active)
5 | COc1c(C)c2c(c(O)c1CC=C(C)CCC(=O)OCCN1CCOCC1)C(=O)OC2 | 5.26 µM (active)
6 | CC(C)N(CCCNC(=O)Nc1ccc(C(C)(C)C)cc1)C[C@H]1O[C@@H](n2cc(Br)c3c(N)ncnc32)[C@H](O)[C@H]1O | 23.5 µM (active)
7 | CC[C@H](NC(=O)[C@H](C)NC)C(=O)N1C[C@@H](O)C[C@H]1Cc1c(-c2[nH]c3cc(F)ccc3c2C[C@H]2C[C@H](O)CN2C(=O)[C@H](CC)NC(=O)[C@H](C)NC)[nH]c2cc(F)ccc12 | inactive
8 | CC1(C)OC2CC3C4CC(F)C5=CC(=O)C=CC5(C)C4C(O)CC3(C)[C@]2(C(=O)CO)O1 (some centres not stated) | inactive

Test: Quantitative High-Throughput drug screen in 47 multiple myeloma cell lines against the NCATS MIPE library collection: Delta47_JCRB cell viability assay (AID 1918925; also: nearly all actives have a fitted effect of over 45% in size)
Conditions: Delta47 myeloma viability, CellTiter-Glo ATP, 48 h; series mostly up to 45.8 µM
Summary of the method: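 We plated 500 myeloma cells per well, pinned in MIPE 4.0 compounds, and incubated for 48 hours at 37C. ATP was then quantified with CellTiter-Glo, with DMSO and media-only wells defining 100% and 0%.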

Row | SMILES | Potency
9 | CC=C1C2C=C(C)CC1(N)c1ccc(=O)[nH]c1C2 (configuration not stated) | inactive
10 | OC[C@H]1O[C@@H](Oc2ccc(O)cc2)[C@H](O)[C@@H](O)[C@H]1O | inactive
11 | CC[C@H](C)n1cc(C)c2c(C(=O)NCc3c(C)cc(C)[nH]c3=O)cc(-c3ccc(N4CCNCC4)nc3)cc21 | 20.9 µM (active)
12 | CC(C)n1c(C=C[C@H](O)C[C@H](O)CC(=O)O)c(-c2ccc(F)cc2)c2ccccc21 | 18.7 µM (active)
13 | Cc1ccc(NC(=O)Nc2cc(C(F)(F)F)ccc2F)cc1Nc1ccc2c(c1)NC(=O)C2=Cc1ccc[nH]1 | 4.69 µM (active)
14 | C[C@@H]1O[C@@H](O[C@H]2CC[C@@]3(C)[C@H](CC[C@@H]4[C@H]3C[C@@H](O)[C@]3(C)[C@@H](C5=CC(=O)OC5)CC[C@]43O)C2)C[C@H](O)[C@@H]1O[C@H]1C[C@H](O)[C@H](O[C@H]2C[C@H](O)[C@@H](O)[C@@H](C)O2)[C@H](C)O1 (stereo in doubt) | 0.241 µM (active)
15 | Cc1c(-c2cccc3c(CCCOc4cccc5ccccc45)c(C(=O)O)n(Cc4cccnc4)c23)c(COc2ccc(N3CCN([S+](=O)([O-])N(C)C)CC3)cc2)nn1C | 14.8 µM (active)
16 | COc1ccc2c(c1)CC[C@H]1[C@@H]2CC[C@]2(C)[C@@H](NCCCCCCN3C(=O)C=CC3=O)CC[C@H]12 | inactive
17 | CC(=O)N1CCN(c2ccc(OCc3nn(C)c(C)c3-c3cccc4c(CCCOc5cc(C)c(Cl)c(C)c5)c(C(=O)O)n(Cc5cccnc5)c34)cc2)CC1 | 4.69 µM (active)
18 | COc1cc(Cl)cn2c(-c3cccc(NC4CNC4)n3)cnc12 | 20.9 µM (active)
19 | CN1CCC[C@H]1CCO[C@](C)(c1ccccc1)c1ccc(Cl)cc1 | 13.2 µM (active)
20 | C=C[C@@H]1CN2CCC1C[C@@H]2C(O)c1ccnc2ccc(OC)cc12 (some centres not stated) | inactive
21 | Cc1nc(NC(=O)N2CCC[C@@H]2C(N)=O)sc1-c1csc(C(C)(C)C)n1 | 3.32 µM (active)
22 | CCC(=O)OCC(=O)[C@@]1(OC(=O)CC)[C@@H](C)C[C@@H]2[C@H]3CCC4=CC(=O)C=C[C@]4(C)[C@@]3(F)[C@@H](O)C[C@@]21C | inactive
23 | Cc1cc(CS(=O)(=O)c2ccccc2)cc(OCc2ccc(CN3CCC[C@H]3CO)cc2)c1 | 14.8 µM (active)
24 | C[C@@H]1[C@H](O)[C@@H](C)C=CC=CC=CC=CC=CC=CC=C[C@H](O[C@@H]2O[C@H](C)[C@H](O)[C@H](N)[C@@H]2O)C[C@@H]2O[C@](O)(C[C@@H](O)C[C@@H](O)[C@H](O)CC[C@@H](O)C[C@@H](O)CC(=O)O[C@H]1C)C[C@H](O)[C@@H]2C(=O)O | inactive
25 | COc1cc(C=CC(=O)O)ccc1O | inactive
26 | CN[C@@H]1CN(c2ccc3c(=O)c(C(=O)O)cn(-c4nccs4)c3n2)C[C@@H]1OC | 5.75 µM (active)
27 | CN(C)CCOc1ccc(-c2nc(-c3ccc4c(c3)CCC4=NO)c(-c3ccncc3)[nH]2)cc1 | 14.8 µM (active)
28 | CC1(C)[C@H]2CC[C@]3(C)[C@@H](C(=O)C=C4[C@@H]5C[C@@](C)(C(=O)O)CC[C@]5(C)CC[C@]43C)[C@@]2(C)CC[C@@H]1O | inactive

Row | SMILES | Potency
29 | CN1[C@H]2CC[C@H]1CC(OC(=O)c1c[nH]c3ccccc13)C2 (some centres not stated) | 4.18 µM (active)
30 | OC[C@H]1O[C@@H](O[C@H]2[C@@H](O)[C@@](O)(CO)O[C@@H]2CO)[C@H](O)[C@@H](O)[C@@H]1O | inactive
31 | Oc1cc(O)cc(C=Cc2ccc(O)c(O)c2)c1 | 4.69 µM (active)
32 | CN(C(Cc1ccc(OS(=O)(=O)c2cccc3cnccc23)cc1)C(=O)N1CCN(c2ccccc2)CC1)S(=O)(=O)c1cccc2cnccc12 (configuration not stated) | 5.26 µM (active)
33 | O=C(C=Cc1ccc(O)cc1)c1ccc(O)cc1O | 13.2 µM (active)
34 | C=CC[N+]1([C@H]2C[C@H]3[C@@H]4CC[C@H]5C[C@H](O)[C@@H](N6CCOCC6)C[C@]5(C)[C@@H]4CC[C@]3(C)[C@H]2OC(C)=O)CCCC1 | inactive
35 | CCOC(=O)[C@H]1O[C@H]1C(=O)N[C@@H](CC(C)C)C(=O)NCCC(C)C | inactive
36 | COc1c(C)c2c(c(O)c1CC=C(C)CCC(=O)OCCN1CCOCC1)C(=O)OC2 | inactive
37 | C[C@@H]1CC=CC=CC=CC=C[C@@H](O[C@@H]2O[C@H](C)[C@@H](O)[C@H](N)[C@H]2O)C[C@@H]2O[C@](O)(C[C@@H](O)C[C@@H]3O[C@@H]3C=CC(=O)O1)C[C@H](O)[C@@H]2C(=O)O | 11.8 µM (active)
38 | COc1cc2nc(-c3cc(F)ccc3O)nc(N[C@@H]3CNC[C@@H]3C(C)(C)O)c2cc1OC | 2.64 µM (active)
39 | C=C1[C@H](n2cnc3c(=O)[nH]c(N)nc32)C[C@H](O)[C@H]1CO | 3.32 µM (active)
40 | O=C(c1ccc(C=Cc2n[nH]c3ccccc23)cc1)N1CCNCC1 | 3.32 µM (active)
41 | CC(C)N(CCCNC(=O)Nc1ccc(C(C)(C)C)cc1)C[C@H]1O[C@@H](n2cc(Br)c3c(N)ncnc32)[C@H](O)[C@H]1O | 16.6 µM (active)
42 | CC[C@H](NC(=O)[C@H](C)NC)C(=O)N1C[C@@H](O)C[C@H]1Cc1c(-c2[nH]c3cc(F)ccc3c2C[C@H]2C[C@H](O)CN2C(=O)[C@H](CC)NC(=O)[C@H](C)NC)[nH]c2cc(F)ccc12 | 16.6 µM (active)
43 | CC1(C)OC2CC3C4CC(F)C5=CC(=O)C=CC5(C)C4C(O)CC3(C)[C@]2(C(=O)CO)O1 (some centres not stated) | inactive
44 | CO[C@H]1/C=C\O[C@@]2(C)Oc3c(C)c(O)c4c(O)c(c5c(nc6cc(C)ccn65)c4c3C2=O)NC(=O)C(C)=CC=C[C@H](C)[C@H](O)[C@@H](C)[C@@H](O)[C@@H](C)[C@H](OC(C)=O)[C@H]1C | 11.8 µM (active)
45 | O=S(=O)(NCCNCC=Cc1ccc(Br)cc1)c1cccc2cnccc12 | 14.8 µM (active)
46 | CC(=O)OCC(=O)[C@@]1(O)CC[C@H]2[C@@H]3CCC4=CC(=O)C=C[C@]4(C)[C@@H]3[C@@H](O)C[C@@]21C | inactive
47 | CCC[C@@H](NC(=O)[C@@H]1[C@H]2CCC[C@@H]2CN1C(=O)[C@@H](NC(=O)[C@@H](NC(=O)c1cnccn1)C1CCCCC1)C(C)(C)C)C(=O)C(=O)NC1CC1 | 14.8 µM (active)
